# Source: PubChem (National Center for Advancing Translational Sciences (NCATS))
# G9a block: inhibitors of human histone lysine methyltransferase G9a. Q96KQ7. G9a H3K9 monomethylation, AlphaScreen, 2 h. Potency, µM (highest dose often 102 µM), without a hit: top-dose activity, negative = inhibition, actives largely listed as inhibitors. 8.8% of 350,000 active; note: % is set by controls: 0 for no effect and ±100 for the full control effect; nearly all actives have a fitted effect of over 75% in size
# Target sequence (Q96KQ7 913-1193 limits assumed): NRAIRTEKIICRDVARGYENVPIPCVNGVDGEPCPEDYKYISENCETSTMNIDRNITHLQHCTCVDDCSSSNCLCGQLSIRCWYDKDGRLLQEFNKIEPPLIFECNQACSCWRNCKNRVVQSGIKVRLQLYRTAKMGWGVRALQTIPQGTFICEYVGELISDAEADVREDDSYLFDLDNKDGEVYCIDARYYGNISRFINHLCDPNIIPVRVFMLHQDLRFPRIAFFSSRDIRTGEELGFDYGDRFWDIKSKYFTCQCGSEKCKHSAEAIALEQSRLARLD
#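 Using a bead-based AlphaScreen, monomethylated H3K9 product from 2 h room-temperature reactions (G9a 20 nM, peptide 500 nM, SAM 20 uM) was detected with 0.5 ug/mL rabbit anti-H3K9me1 antibody.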
# BAZ2B block: BAZ2B (human) inhibition | AlphaScreen BAZ2B-H3K14Ac peptide displacement | Potency, µM (titrated, usually from 114 µM), inactives show at the top dose activity change, negative = inhibition, actives largely listed as inhibitors | 4.4% of 360,000 active | AID 504333; note: % is set by controls: 0 for no effect and ±100 for the full control effect; nearly all actives have a fitted effect of over 60% in size
#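 Inhibition is scored as reduced AlphaScreen emission. The BAZ2B/b-H3(5-23)K14Ac complex (50 nM each) in PBS pH 7.4, 0.01% Tween-20 meets compound (up to 110 uM) for 30 min at RT before bead addition.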
# HP1b chromo inh: HP1-beta chromodomain-methylated histone interaction inhibition; Potency, µM (titrated, usually from 114 µM), inactives show at the top dose activity change, negative = inhibition, usual class: inhibitors; AlphaScreen HP1-beta / biotin-H3K9me3 peptide binding; 0.56% of 390,000 active; P83916; note: nearly all actives have a fitted effect of over 70% in size
# Target sequence (P83916 whole entry, looked up): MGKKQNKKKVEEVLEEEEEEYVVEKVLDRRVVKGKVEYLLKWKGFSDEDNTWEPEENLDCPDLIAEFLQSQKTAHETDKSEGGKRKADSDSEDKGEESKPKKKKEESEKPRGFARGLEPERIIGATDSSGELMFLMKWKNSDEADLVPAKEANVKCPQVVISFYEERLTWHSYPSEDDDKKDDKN
#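 Compound inhibition of the preformed complex between 50 nM HP1-beta and 50 nM biotinylated H3K9me3 peptide was read by AlphaScreen. Buffer was PBS pH 7.4 with 0.01% Tween-20. Incubations ran 30 min at room temperature, with 10 ug/mL donor/acceptor beads.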
# JMJD2A Tudor: JMJD2A Tudor domain (human) inhibition; O75164; AlphaScreen JMJD2A-Tudor / H3K4me3 peptide binding; Potency, µM (highest dose often 114 µM), inactives show at the highest dose activity change, negative = inhibition, hits mostly inhibitors; 4.4% of 390,000 active; note: % is set by controls: 0 for no effect and ±100 for the full control effect; nearly all actives have a fitted effect of over 50% in size
# L3MBTL1 block: L3MBTL1 (human) inhibition; AlphaScreen L3MBTL1–H3K9me1 peptide binding; Potency, µM (series often up to 57.1 µM), inactives show at the highest dose activity, negative = inhibition, usual class: inhibitors; 0.66% of 230,000 active; AID 485360; note: % is set by controls: 0 for no effect and ±100 for the full control effect; nearly all actives have a fitted effect of over 60% in size
#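 L3MBTL1 (50 nM) pre-complexed 30 min with biotinylated H3(1-15)K9me1 peptide (75 nM), then compounds added for 30 min at room temperature; AlphaScreen streptavidin donor/nickel chelate acceptor beads (10 ug/mL final) read after 30 min dark incubation.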
# An asterisk follows results filed as active; u = inconclusive; x = not tested or not shown; [ ] = dose if it differs, or a comment. A selection: hits, their analogues and other compounds. The true share with any hit is near 11%. Calls come from the whole dose curve; as a rule, active = well fitted inhibition curve with a large enough effect; inconclusive = small, poorly fitted or top-dose-only effect; inactive = no such curve, though single readings can be large or run the other way. Potency is the fitted concentration of half-maximal effect.
SMILES,G9a block,BAZ2B block,HP1b chromo inh,JMJD2A Tudor,L3MBTL1 block
FC(F)(F)c1ccccc1-n1c(CN2CCCCC2)n[nH]c1=S,20µM*,-24%,21%,22µM*,x
CCOc1ccc(NC(=O)CSc2nnc(CC)c(CC)n2)cc1,-7%[59 µM],-5%,20%,-9%,x
O=C(Nc1ccc(NC(=O)C2CC2)nc1)c1ccccn1,32µM*,u,17%,45µM*,9%
COCCN(C(=O)Cc1ccc(S(=O)(=O)N2CCOCC2)s1)c1c(N)n(CC(C)C)c(=O)[nH]c1=O,x,x,9%,-11%,x
COc1cc(/C=C2/SC(=NCc3ccccc3)N(Cc3ccccc3)C2=O)ccc1O,0%[59 µM],-7%,11%,-32%,x
Cc1ccc(NC(=O)CN2C(=O)c3cccnc3Sc3ccccc32)cc1C,15%[59 µM],-4%,17%,-10%,x
COc1cc(/C=C2/SC(=S)N(Cc3ccccc3)C2=O)ccc1O,45µM*,40µM*,u,40µM*,u
COCCN=c1scc(-c2cccs2)n1/N=C/c1ccc(O)c(O)c1O,5.6µM*,35µM*,u,8.9µM*,u
O=C(COC(=O)C1CCN(S(=O)(=O)c2cccs2)CC1)Nc1ccc(F)cc1F,9%,-3%,51%,3%,3%
COc1ccc2nc(N3C(=O)CNC3=S)sc2c1,7%,-7%,40%,5%,x
COc1ccc(N2CCN(C(=O)CCC(=O)c3cc(C)sc3C)CC2)cc1,50µM*,u,-10%,u,-1%
CN(C)/N=C/C=C1\CC/C(=C\c2ccc(Br)cc2)C1=O,50µM*,u,-8%,-30%,x
Cc1ccc(C(=O)Nc2ccc3c(c2)N(C)C(=O)c2ccccc2S3)cc1,-12%[59 µM],-5%,14%,-34%,x
Cc1nc2nc(C)n(-c3ccccc3)c2s1,13µM*,-2%,14%,-28%,3%
O=C(NNC(=O)c1ccccc1OCc1ccccc1Cl)c1csc(N2CCOCC2)n1,61%,-6%,45%,-21%,x
CN(Cc1ccccc1)C(=S)Nc1cccnc1,-6%,-22%,6%,56µM*,x
CCCN1C(=O)/C(=C\c2nc3ccccc3c(=O)[nH]2)c2ccccc21,32µM*,u,-13%,-16%,-11%
CN1c2ccccc2Oc2nnc(Cl)cc21,7%,-10%,4%,-16%,8%
CC(C)c1ccc(NC(=O)C2CCN(S(=O)(=O)c3cccc4nsnc34)CC2)cc1,-18%[59 µM],x,26%,-7%,x
CC(C)C(=O)NC1CC(=O)N(c2ccc3c(c2)OCCO3)C1 (stereo not given),-12%[59 µM],3%,59%,-12%,x
COc1ccc(N2CCN(c3nc(Cl)nc(N4CCOCC4)n3)CC2)cc1,7.9µM*,-7%,-26%,u,u
CC(=O)c1ccc(C(=O)N2CCc3c([nH]c4ccccc34)C2c2ccccn2)s1 (stereo not given),u,35µM*,3%,u,u
CC(C(=O)OCC(=O)c1ccccc1)N1C(=O)c2ccccc2C1=O (stereo not given),0%,0%,-9%,-9%,15%
CCN1CCN(C(=O)c2ccc3c(c2)N(Cc2cc(C)ccc2C)C(=O)c2ccccc2S3(=O)=O)CC1,-8%[59 µM],u,12%,-29%,x
Cc1ccc(SC(CC(=O)c2ccc(C)cc2)C(=O)O)cc1 (stereo not given),-5%[59 µM],31%,56%,8%,x
SMILES,G9a block,BAZ2B block,HP1b chromo inh,JMJD2A Tudor,L3MBTL1 block
Fc1ccc(-c2n[nH]c(=S)n2-c2ccc3c(c2)OCCO3)cc1,x,-23%,u,2.8µM*,2%
Cc1ccc(NC2(c3ccccc3)C(=O)c3ccccc3C2=O)cc1F,13µM*,u,-22%,u,x
Oc1ccc(C=Nc2ccc(N3CCOCC3)cc2)c(O)c1,1.6µM*,u,u,22µM*,x
COc1cc(/C=N/N=C(/C(=O)c2ccccc2)c2ccccc2)cc(OC)c1O,u,u,u,45µM*,-20%
Cc1ccccc1-c1nc(C(N)=O)c2c(n1)n(-c1ccc3c(c1)OCO3)c(=O)n2C,-2%[59 µM],u,33%,-9%,x
Cc1cc(C)c(NC(=O)CNC(=O)c2ccccc2OCc2c(C)noc2C)c(C)c1,-2%,5%,12%,-17%,-1%
CCn1c(=O)c2cc(C(=O)NC3CCC(C)CC3)sc2c2ccccc21 (stereo not given),-1%[59 µM],-19%,36%,3%,x
COc1ccccc1C(=O)COC(=O)c1cc(=O)[nH]c2ccccc12,u,3%,33%,-7%,1%
O=C(NC[C@@H]1CCCO1)c1cccc2c1C(=O)c1ccc(Cl)cc1S2(=O)=O,6%[0.501 µM],6%,21%,-27%,9%
S=C(c1ccc(-c2ccccc2)cc1)N1CCOCC1,40µM*,-1%,-11%,-25%,-3%
COc1ccc(C(=O)COC(=O)[C@H](C)Nc2ccc(C(F)(F)F)cc2[N+](=O)[O-])c(OC)c1,u,50µM*,-24%,-32%,-22%
Cn1c(C(=O)NCCN2CCOCC2)cc2c(=O)n(C)c3ccccc3c21,u,10%,52%,-17%,x
COc1cccc(NC(=O)[C@@H]2CCC(=O)N2C2OC(=O)c3ccccc32)c1 (stereo not given in full),x,11%,44%,-4%,x
CC(=O)Nc1ccc(SC(C)C(=O)NC(N)=O)cc1 (stereo not given),40µM*,-1%,26%,-8%,x
Cc1ccc([N+](=O)[O-])cc1N=C(c1ccc([N+](=O)[O-])cc1)N1CCOCC1,-19%[59 µM],u,u,79µM*,-8%
Cc1nc2cc(NC(=O)N3CCCC3)ccc2n1C,4%,-2%,38%,2%,8%
COc1cccc(NCc2ccc([N+](=O)[O-])s2)c1,13µM*,u,u,u,-2%
COc1ccc([C@@H]2CC(=O)c3c(O)cc(O[C@@H]4O[C@H](CO[C@@H]5O[C@@H](C)[C@H](O)[C@@H](O)[C@H]5O)[C@@H](O)[C@H](O)[C@H]4O)cc3O2)cc1O,-27%[12.7 µM],50µM*,-14%,u,x
COc1ccc(NC(=O)/C(C#N)=C\c2ccc(-c3cc(C(=O)O)ccc3C)o2)cc1,25µM*,56µM*,-14%,u,u
Oc1ccc2ccccc2c1N=Nc1ccc(F)cc1,2µM*,2.2µM*,5.6µM*,2.2µM*,u
CCCCCNC(=O)c1ccc2c(=O)n(CCCN3CCCC3=O)c(=S)[nH]c2c1,6.3µM*,-12%,29%,-6%,x
Cc1ccc(S(=O)(=O)NC(CC(=O)NCC2CCCO2)c2ccco2)cc1 (stereo not given),-32%,-5%,7%,4.5µM*,-5%
O=C(Cn1cc([N+](=O)[O-])nc1[N+](=O)[O-])N1CCN(c2ccccc2)CC1,x,-13%,30%,-2%,11%
O=C1CCCN2N=C(SCC(=O)Nc3ccc([N+](=O)[O-])cc3)SC2=N1,12%,-6%,1%,56µM*,x
O=C(c1noc2c1CCCC2)N1CCc2c([nH]c3ccccc23)C1c1ccccn1 (stereo not given),50µM*,u,u,u,-12%
